Data published in PubChem BioAssay (NCATS).
Inconclusive results are not listed. Entries that show only a call come without a potency. Calls of active or inactive are those of the source. Calls come from the whole dose curve; as a rule, active = well fitted inhibition curve with a large enough effect; inconclusive = small, poorly fitted or top-dose-only effect; inactive = flat fitted curve, though single readings scatter.

tested on: CP203; assay: qHTS profiling for inhibitors of Plasmodium falciparum proliferation (AID 504749); note: nearly all actives have a fitted effect of over 60% in size; settings: P. falciparum in erythrocytes, SYBR Green DNA, 72 h; series mostly up to 28.7 µM
Description: NIH National Institute of Allergy and Infectious Diseases [NIAID] NIH Chemical Genomics Center [NCGC] MLPCN Grant: None Assay Provider: Xinzhuan Su, NIAID NCGC Assay Overview: Plasmodium falciparum is a virulent malarial parasite that kills 1-2 million people worldwide each year. Transmitted by mosquitoes, the sporozoite form of the parasite enters the blood stream to infect hepatocytes, where they become merozoites that infect red blood cells (erythrocytes). Within erythrocytes, merozoites begin a […] cycle of growth and division, after which the parasite is released to infect new red blood cells. Gametocytes, which form within erythrocytes as well, circulate in the bloodstream and are ingested by the mosquito, thereby completing the life cycle. To profile malarial isolates for differential chemical responses and to identify inhibitors of malarial growth, an assay that measures P. falciparum growth and replication within erythrocytes was employed. This assay uses a DNA binding fluorescent dye (SYBR Green) to detect parasite DNA following cell lysis. Because mature erythrocytes lack DNA, only Plasmodium-derived DNA is detected.
NCGC Assay Protocol Summary: The SYBR Green viability assay was adapted from a method described previously (Plouffe et al., 2008). For screening 3 ul culture medium was dispensed into 1536 well black clear bottom plates (Aurora Biotechnologies) using a Multidrop Combi (Thermo Fisher Scientific Inc.), 23 nL compounds in DMSO were added by a pin tool (Kalypsys), and 5 ul of erythrocytes infected with P. falciparum (0.3% parasitemia, 2.5% hematocrit final concentration) were added. The plates were incubated at 37 C in a humidified incubator in 5% CO2 for 72 h, and 2 ul lysis buffer (20 mM Tris HCl, 10 mM EDTA, 0.16% saponin, 1.6% triton X, 10X SYBR Green I supplied as 10,000X […] by Invitrogen) was added to each well. The plates were mixed for 25 sec with gentle shaking and incubated overnight at room temperature in the dark. The following morning, fluorescence intensity at 485(14) nm excitation and 535(25) nm emission wavelengths was measured on an EnVision (Perkin Elmer) plate reader. Plate reads were normalized relative to the control inhibitor (0.29 uM artemisinin) and vehicle (DMSO) wells present on each plate and then corrected by an algorithm using vehicle-only control plates at the beginning and end of the compound plate stack.
Potency is the fitted concentration of half-maximal effect.

**Q.** How did the Potency turn out when `CCCCc1ncc(/C=C(\Cc2cccs2)C(=O)O)n1Cc1ccc(C(=O)O)cc1` was run?
**A.** inactive

**Q.** Which Potency does the source give for `COc1cc2[nH]c(=O)[nH]c(=O)c2cc1OC` here?
**A.** inactive

**Q.** For `CCCCN(CCCC)CCCOC(=O)c1ccc(N)cc1`, which Potency is on record?
**A.** inactive

**Q.** `O=c1cc(CO)occ1O` was tested. Which Potency did it give?
**A.** inactive

**Q.** For `CCCCCCCCCCCCCCCC(=O)NCCO`, which Potency is on record?
**A.** inactive

**Q.** `CCCOC(=O)c1ccccc1` was tested. Which Potency did it give?
**A.** inactive

**Q.** For `NCC(=O)CCC(=O)O`, which Potency is on record?
**A.** inactive

**Q.** How did the Potency turn out when `C[C@@H]1CN(c2c(F)c(F)c3c(=O)c(C(=O)O)cn(C4CC4)c3c2F)C[C@H](C)N1` was run?
**A.** inactive

**Q.** Which Potency does the source give for `NCCNCCNCCN` here?
**A.** inactive

**Q.** For `COc1ccc(S(=O)(=O)Nc2nnc(CC(C)C)s2)cc1`, which Potency is on record?
**A.** inactive

**Q.** Which Potency does the source give for `O=C(O)c1ccccc1O` here?
**A.** inactive

**Q.** `Cc1ccc(C(C)C)cc2c(C)ccc1-2` was tested. Which Potency did it give?
**A.** inactive

**Q.** For `Oc1cn2c(n1)Nc1ccc(Cl)c(Cl)c1C2`, which Potency is on record?
**A.** inactive

**Q.** For `Nc1ccc(S(=O)(=O)Nc2nccs2)cc1`, which Potency is on record?
**A.** inactive

**Q.** How did the Potency turn out when `O=C(O)c1ccccn1` was run?
**A.** inactive

**Q.** `O=c1cc[nH]c(=S)[nH]1` was tested. Which Potency did it give?
**A.** inactive

**Q.** How did the Potency turn out when `O=C1OC(OC(=O)c2cccnc2Nc2cccc(C(F)(F)F)c2)c2ccccc21` (stereo not given) was run?
**A.** inactive

**Q.** Which Potency does the source give for `CC(C(O)c1ccc(O)cc1)N1CCC(Cc2ccccc2)CC1` (stereo not given) here?
**A.** 12 µM (active)

**Q.** Which Potency does the source give for `CC[C@@]1(c2ccccc2)NC(=O)N(C)C1=O` here?
**A.** inactive

**Q.** With `COc1ccc2[nH]c(S(=O)Cc3ncc(C)c(OC)c3C)nc2n1` (stereo not given) as the compound, how does the Potency read?
**A.** inactive

**Q.** With `CCn1cc(C(=O)O)c(=O)c2cnc(N3CCNCC3)nc21` as the compound, how does the Potency read?
**A.** inactive

**Q.** `O=c1[nH]c(=O)c2[nH]c(=O)[nH]c2[nH]1` was tested. Which Potency did it give?
**A.** inactive

**Q.** Which Potency does the source give for `O=C(O)COc1nn(Cc2ccccc2)c2ccccc12` here?
**A.** inactive

**Q.** With `CC12CCC(CC1)C(C)(C)O2` as the compound, how does the Potency read?
**A.** inactive

**Q.** How did the Potency turn out when `CCN(CC)CCNC(=O)c1c(C)[nH]c(/C=C2\C(=O)Nc3ccc(F)cc32)c1C` was run?
**A.** 10.7 µM (active)

**Q.** With `CCC(=O)c1ccc(O)cc1` as the compound, how does the Potency read?
**A.** inactive

**Q.** `CC1(C)[C@@H]2CC[C@@]1(C)C(=O)C2` was tested. Which Potency did it give?
**A.** inactive

**Q.** `CCCCC(CC)COC(=O)c1ccccc1O` (stereo not given) was tested. Which Potency did it give?
**A.** inactive

**Q.** For `Cc1cc(O)cc2c1O[C@](C)(CCC[C@H](C)CCC[C@H](C)CCCC(C)C)CC2`, which Potency is on record?
**A.** inactive

**Q.** `O=C1NS(=O)(=O)c2ccccc21` was tested. Which Potency did it give?
**A.** inactive

**Q.** For `[O-][n+]1cccc(CO)c1`, which Potency is on record?
**A.** inactive

**Q.** Which Potency does the source give for `O=C1NC(=O)[C@@]2(CCOc3ccc(F)cc32)N1` here?
**A.** inactive

**Q.** Which Potency does the source give for `CC1(C)OC(=O)NC1=O` here?
**A.** inactive

**Q.** `N[C@@H](CSCCCO)C(=O)O` was tested. Which Potency did it give?
**A.** inactive

**Q.** `CC(O)COc1ccccc1` (stereo not given) was tested. Which Potency did it give?
**A.** inactive

**Q.** `CCC(=O)Nc1ccc(O)cc1` was tested. Which Potency did it give?
**A.** inactive

**Q.** `CC1(C)CO[C@@H](CC(=O)O)CN1` was tested. Which Potency did it give?
**A.** inactive

**Q.** `[Cl][In]([Cl])[Cl]` was tested. Which Potency did it give?
**A.** inactive

**Q.** `NCCNCCNCCNCCN` was tested. Which Potency did it give?
**A.** inactive

**Q.** How did the Potency turn out when `COc1cc(C(=O)N2CCOCC2)cc(OC)c1OC` was run?
**A.** inactive
